High-throughput results: PubChem BioAssay, Broad Institute
Rows were chosen to be rich in hits. Some 3.9% of all compounds tested hit in one or more screens of this group.
ALR H2O2 inh – inhibitors of human sulfhydryl oxidase ALR; AID 485317; 290,000 compounds, 3.8% hits; purified ALR, DTT oxidation, H2O2 HRP-luminol luminescence; inhibition, % (no concentration beside the values);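 active = mean replicate inhibition above about 79%, with every replicate also reaching it, limit read from the data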
NSD2 inh – inhibitors of human histone methyltransferase NSD2; O96028; NSD2 peptide methylation, AlphaScreen, 120 min; inhibition, % at 12.5 µM; 310,000 compounds, 0.54% hits; AID 743445; in the data active = inhibition above about 50%
Casp6 inh – blocks human caspase-6 cleavage activity; 350,000 compounds, 0.53% hits; inhibition, % at 12.5 µM; P55212; purified caspase-6, Z-VEID-R110 cleavage fluorescence;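 active = mean inhibition across replicates at least about 35%, with every replicate also reaching that limit, limit read from the data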
CDK5 inh – CDK5/p35 (human) kinase inhibition; inhibition, % at 10 µM; Q00535+Q15078; 330,000 compounds, 0.01% hits; Recombinant CDK5/p35, ADP-Glo luminescence, 60 min; AID 488839;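 active = highest replicate inhibition of at least 50% and at least 75% of replicates reaching 50%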
Target sequence (Q00535 whole entry, looked up): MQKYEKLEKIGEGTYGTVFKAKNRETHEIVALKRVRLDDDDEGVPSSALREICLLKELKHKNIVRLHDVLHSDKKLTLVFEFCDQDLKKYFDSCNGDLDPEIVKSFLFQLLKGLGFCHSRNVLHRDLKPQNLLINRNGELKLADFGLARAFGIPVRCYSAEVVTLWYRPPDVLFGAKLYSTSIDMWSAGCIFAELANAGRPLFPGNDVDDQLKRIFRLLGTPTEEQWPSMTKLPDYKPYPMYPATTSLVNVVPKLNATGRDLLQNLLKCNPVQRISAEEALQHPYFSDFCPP
Target sequence (Q15078 whole entry, looked up): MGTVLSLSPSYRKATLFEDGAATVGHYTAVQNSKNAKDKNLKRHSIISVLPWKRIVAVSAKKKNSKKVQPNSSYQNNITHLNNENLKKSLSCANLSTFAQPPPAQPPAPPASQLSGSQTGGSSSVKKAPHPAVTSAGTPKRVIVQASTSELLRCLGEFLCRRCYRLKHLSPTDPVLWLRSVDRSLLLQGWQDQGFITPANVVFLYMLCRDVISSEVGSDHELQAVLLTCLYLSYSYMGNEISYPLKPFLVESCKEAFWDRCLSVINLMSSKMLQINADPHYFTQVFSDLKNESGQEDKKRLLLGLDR
SUMO Mot1 rescue – inhibitors of SUMOylation pathway: yeast Mot1-301 growth rescue. S. cerevisiae Mot1-301 growth rescue, ATP luminescence, 38.5C; percent above DMSO median, 100 means doubled. growth rescue, % at 18.8 µM. 320,000 compounds, 1% hits;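 active = every valid replicate shows activation above 250% relative to neutral control wells; inactive = the rest, any valid replicate at or below 250%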
N-glyco inh – blocks N-linked glycosylation in D54 reporter cells | AID 588692 | reporter increase, % at 12.5 µM | D54 ERlucT glycosylation luciferase reporter, 24 h; percent of 100 nM tunicamycin response | 360,000 compounds, 0.23% hits;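 active = mean luciferase reporter signal, scaled so untreated is 0 and the glycosylation-blocking control 100, at or above a set limit in every replicate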;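 also: luciferase carries N-glycosylation sites so blocking glycosylation raises the light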
Alpha artifact – AlphaScreen assay artifact in NSD2 counter-screen; AC35, µM (series often up to 10 µM); 1,500 compounds, 9.4% hits; AlphaScreen artifact counterscreen, preloaded methylated H4 peptide; AID 1053174; shares compounds with NSD2 inh; call rule not given here
Numbers stand for hits; i = inactive; nt = no result shown; + = active, no number.

SMILES | ALR H2O2 inh | NSD2 inh | Casp6 inh | CDK5 inh | SUMO Mot1 rescue | N-glyco inh | Alpha artifact
CCOc1ccc(C(N)=O)cc1OC | i | i | nt | i | i | i | nt
COc1cc(C(=O)Oc2cccc(/C=N/NC(=O)c3cccnc3)c2)cc(OC)c1OC | nt | 97.9 | i | i | i | i | i
Cc1csc(N/N=C\c2cccnc2)n1 | i | i | i | i | i | i | nt
CCNC(=O)Cc1ccc(NS(=O)(=O)c2ccc(F)cc2)cc1 | i | 109.1 | nt | i | i | i | i
CSc1cccc(CN2CCCC(CO)(Cc3cccc(Cl)c3)C2)c1 (configuration not stated) | i | i | i | i | i | i | nt
CC(C)NC(=O)N(C)C[C@H]1OCCCC[C@@H](C)Oc2ccc(NC(=O)Nc3ccc(F)cc3)cc2C(=O)N([C@@H](C)CO)C[C@H]1C | nt | nt | i | nt | nt | nt | nt
O=C(N[C@@H]1C=C[C@@H](CC(=O)N2CCCCC2)O[C@H]1CO)c1cccc(F)c1 | nt | nt | i | nt | nt | nt | nt
Oc1cccc(/C=N/NC(=S)Nc2cccnc2)c1O | 89.7 | 79.2 | nt | i | i | i | i
CNC(=O)C[C@H]1CC[C@H]2[C@@H](COc3ccc(NC(=O)Nc4cccc(C)c4)cc3C(=O)N2C)O1 | nt | nt | i | nt | nt | nt | nt
N#C[C@H]1[C@H](c2ccccc2)[C@H](CO)N1S(=O)(=O)c1cccc(F)c1 | nt | nt | i | nt | nt | nt | nt
CCc1c(C)nc2ncnn2c1Nc1ccc(C)cc1 | i | 55 | i | i | i | i | i
O=C(O)CCCCCn1c(SCC(=O)c2ccc(O)c(O)c2)nc2ccsc2c1=O | 99 | 91 | nt | i | i | i | i
COc1ccc(/C=C(\C#N)C(=O)N2COCC2(C)C)cc1 | i | 59.4 | i | i | i | i | i
CCn1c2ccccc2c2cc(/C=N/n3cnnc3)ccc21 | nt | i | nt | i | i | i | nt
C/C(NCCc1ccccc1)=C1/CCOC1=O | nt | 65 | i | nt | nt | i | i
CCOc1ccc(Nc2cc(C)c3ccccc3n2)cc1 | i | i | i | i | i | i | nt
O=[N+]([O-])c1cc(Cl)c2cccnc2c1O | i | i | nt | i | i | i | nt
COc1ccc2c(c1)Cc1sc(NC(=O)c3ccccc3)nc1-2 | i | 128 | nt | i | i | i | i
COc1ccccc1NC(=O)c1ccc(-n2cccn2)nc1 | i | 118 | nt | i | nt | i | i
CN(C)Cc1csc(NC(=O)Nc2cccc(Cl)c2)n1 | nt | 74 | i | nt | nt | i | i
CCOc1ccc(NC(=S)Nc2cccc3cnccc23)cc1 | i | i | nt | i | i | i | nt
O=C(C[C@@H]1C[C@@H]2c3cc(NC(=O)NC4CCCC4)ccc3O[C@@H]2[C@H](CO)O1)NCc1ccc2c(c1)OCO2 | nt | nt | i | nt | nt | nt | nt
O=C1Nc2ccccc2/C1=N\N=C\c1ccc(O)c(O)c1 | 98.7 | 118.6 | 35.8 | i | i | i | 3.01µM
CC(C)c1ccc(S(=O)(=O)N2CCN(CC(=O)Nc3ccc(Cl)cc3F)CC2)cc1 | i | 120.4 | i | i | i | i | i
COc1ccc(C2CC(c3ccc(Cl)cc3)=NN2C(C)=O)cc1 (configuration not stated) | i | 54.5 | i | i | i | i | i
SMILES | ALR H2O2 inh | NSD2 inh | Casp6 inh | CDK5 inh | SUMO Mot1 rescue | N-glyco inh | Alpha artifact
CCN(CC)CCCNc1ncnc2scc(-c3ccc(F)cc3)c12 | i | 63 | i | i | i | i | i
O=Nc1ccc(O)c2ncccc12 | i | 64.2 | i | i | i | i | i
CC(=O)c1ccc(N2CCN(C(=O)[C@H](C)NC(=O)c3ccccc3Cl)CC2)cc1 | nt | 65 | i | i | i | i | i
CC(=O)NNC(=O)CCn1c2c(c3ccccc31)CCCC2 | i | i | i | i | i | i | nt
C[C@@H](NC(=O)C[C@H]1CC[C@H](NC(=O)C2CCC2)[C@@H](CO)O1)c1ccccc1 | nt | nt | i | nt | nt | nt | nt
CCc1ccc(N=C2NC(=O)/C(=C/c3cc(OC)c(OC)c(OC)c3)S2)cc1 | i | i | i | i | i | i | nt
COC(=O)c1c(NC(=O)C(C)C)sc(C(=O)N2CCOCC2)c1C | nt | 104.9 | i | i | i | i | i
O=C(Cn1cnc2c(cnn2-c2ccccc2)c1=O)OCc1ccccc1 | i | 95 | nt | i | nt | i | i
S=C(Nc1cccnc1)Nc1cccc2cnccc12 | i | 108 | 44 | i | nt | i | i
CCOc1ccccc1N1CCN(C/C=C/c2ccc(N(C)C)cc2)CC1 | 98.6 | 68.9 | nt | i | i | i | 9.17µM
C[C@H]1CN([C@@H](C)CO)C(=O)c2cccc(NC(=O)Nc3ccc(C(F)(F)F)cc3)c2O[C@H]1CN(C)S(=O)(=O)c1ccc(Cl)cc1 | nt | nt | i | nt | nt | nt | nt
Cc1ccccc1CN1CCN(C(=O)c2ccco2)CC1 | i | 56 | i | i | i | i | i
